Measured values taken from PubChem BioAssay AID504720 (Sanford-Burnham Center for Chemical Genomics, 2011).
Hit rate of the full screen: of about 350,000 compounds, about 1,100 (0.31%) were called active. Rule as the data show it: active = activation above about 50%; inactive = the rest. Only a selection was taken, and actives are over-represented in it overall.

biological target: Endoribonuclease toxin MazF (Escherichia coli (strain K12)) (UniProt P0AE70); assay: activators of E. coli MazEF toxin-antitoxin RNase, primary screen, biochemical, fluorescence, uHTS (AID 504720); details: FAM/BHQ RNA-DNA oligo cleavage fluorescence, 5 h, at 20 µM, hits give high values
Sequence (P0AE70 whole entry, looked up): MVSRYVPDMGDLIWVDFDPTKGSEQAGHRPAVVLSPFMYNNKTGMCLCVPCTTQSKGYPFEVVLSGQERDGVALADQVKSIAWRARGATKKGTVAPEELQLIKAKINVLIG

SMILES | activation
CN(C)CCNC(=O)C(C(=O)c1ccccc1)n1ccccc1=O (stereo unspecified) | 5.66% (inactive)
CCn1c(/C=N/NC(=O)c2ccc(OC)cc2)nc2ccccc21 | -0.18% (inactive)
CCN1/C(=C/c2ccc3ccc(C)cc3[n+]2CC)Sc2ccccc21 | 72.6% (active)
CCOc1ccccc1N1CCN(C(=O)c2ccc3[nH]c(C)c(C)c3c2)CC1 | 9.45% (inactive)
COc1c(C)c2c(c(O)c1C/C=C(\C)CCC(=O)O)C(=O)OC2 | 6.86% (inactive)
COc1cc(OC)cc(-c2c(C#Cc3ccsc3)c3cc(-c4ccc(OC)cc4F)ccc3n2C)c1 | -17.7% (inactive)
CC(=O)N1C(=O)/C(=C2\SC(=S)N(NC(=O)c3ccc(O)cc3)C2=O)c2ccccc21 | 4.76% (inactive)
Cn1c2ccccc2n2c(=O)c(=O)n(CC(=O)c3ccc(F)cc3)nc12 | -20.6% (inactive)
Cc1cc(NC(=O)CSc2nc(C(C)C)nc3sc4c(c23)CCC(C)C4)no1 (stereo unspecified) | 2.72% (inactive)
CCOc1ccc(C(C(=O)NCCOC)N(CCOC)C(=O)CCC(=O)Nc2ccccn2)cc1 (stereo unspecified) | -1.66% (inactive)
CCN(CC)S(=O)(=O)c1cc([N+](=O)[O-])ccc1N=Nc1c(O)n(C)c2ccccc12 | 142% (active)
O=c1c2ccccc2nc(/C=C/c2ccc(F)cc2)n1-c1ccccc1O | -12.9% (inactive)
C[C@@H](NC(=O)OC(C)(C)C)c1nnc(S(=O)(=O)Cc2ccccc2)o1 | 8.87% (inactive)
CCOc1ccc(N2C(=O)CN(c3cccc4ccccc34)C2=S)cc1 | 1.98% (inactive)
Cc1ccc(S(=O)(=O)N2CCN(C(=O)CSc3cc(C)ccc3C)CC2)c(C)c1 | -11.9% (inactive)
O=C(NNC(=S)NCc1ccccc1)c1ccc(OC(F)F)cc1 | -1.92% (inactive)
Cc1ccc(-c2nn(-c3ccccc3)cc2/C=C2\SC(=S)N(CCCCCC(=O)O)C2=O)o1 | 3200% (active)
O=C(COC(=O)c1ccccc1C(=O)N1CCN(c2ccccc2)CC1)NCc1ccccc1 | 67.3% (active)
CCCCCCCC(=O)NC(Nc1ccccc1OC)C(Cl)(Cl)Cl (stereo unspecified) | -13.4% (inactive)
O=C1/C(=C/c2coc3ccc(O)cc3c2=O)SC(=S)N1c1ccccc1 | -53.2% (inactive)
C=CC[C@@H](CC(=O)NCCO)C(=O)N[C@H](C)COC(=O)[C@@H](CC=C)CC(=O)OC(C)(C)C | -0.071% (inactive)

SMILES | activation
COc1ccc(OC)c(NC(=O)c2cnn(-c3ccccc3Cl)c2NC(=O)c2ccco2)c1 | 4.29% (inactive)
CCOc1ccc(N2C(=O)Nc3ccccc3C2(O)C(=O)NCc2ccco2)cc1 (stereo unspecified) | -28.4% (inactive)
NC(CSC(c1ccccc1)(c1ccccc1)c1ccc(-c2ccccc2)cc1)C(=O)O (stereo unspecified) | -7.6% (inactive)
COc1cc(S(=O)(=O)N(Cc2cccs2)C2CC2)ccc1-n1cnnn1 | 7.76% (inactive)
COc1ccc(N=C2C=CC(=O)O2)cc1 | 6.95% (inactive)
CCN1/C(=C\c2ccc3ccccc3[n+]2CC)Sc2cc(C)ccc21 | 79.5% (active)
CCN(CC)S(=O)(=O)c1cc([N+](=O)[O-])ccc1NNC(=O)Nc1ccccc1 | 3.61% (inactive)
COc1ccc(NC(=O)c2cc([N+](=O)[O-])ccc2NC(=O)CNC2CCCCC2C)c(OC)c1 (stereo unspecified) | 5.61% (inactive)
CC(=O)Oc1cc2c(C(=O)NCCN3CCOCC3)c(C)oc2c2ccccc12 | -12.4% (inactive)
CN1C(=O)C(CC(N)=O)N(NC(=O)c2ccc(Cl)cc2)C1=S (stereo unspecified) | -6.03% (inactive)
CC1CC(C)CN(S(=O)(=O)c2cccc(C(=O)N3C(=O)c4cccc(N)c4C3=O)c2)C1 (stereo unspecified) | 3.79% (inactive)
COCCN(CCOC)S(=O)(=O)NC[C@H]1O[C@@H](n2cnc3c(N)ncnc32)[C@H](O)[C@@H]1O | 5.68% (inactive)
CCOC(=O)C1CCN(C(=O)c2oc3ccc(S(=O)(=O)N4CCCCCC4)cc3c2C)CC1 | -5.11% (inactive)
COc1cc(C(c2c(O)c3ccccc3oc2=O)c2c(C)n(C)n(-c3ccccc3)c2=O)ccc1O (stereo unspecified) | 0.237% (inactive)
COc1ccc(C(C(=O)NC2CCCCC2)N(C(=O)c2snc(C(N)=O)c2N)c2ccccc2OC)cc1 (stereo unspecified) | 6.68% (inactive)
COC(=O)Cc1csc(/N=C/c2c(O)n(-c3cccc(C(F)(F)F)c3)c(=O)c3ccccc23)n1 | -24.2% (inactive)
CCn1c(O)c(N=NC(=O)c2cccc(S(=O)(=O)N3CCCCC3)c2)c2ccccc21 | -8.66% (inactive)
CN(CC(=O)Nc1ccc(F)c(F)c1F)C(=O)Cn1cnc2c1c(=O)n(C)c(=O)n2C | 3.59% (inactive)
CCCN=C1N(C)C[C@@H]2[C@@H]3C(=O)N(Cc4ccccc4)C(=O)[C@@H]3[C@](C)(C(=O)OC)N12 | 3.52% (inactive)
CC[C@]1(C(=O)OC)[C@H]2C(=O)N(C)C(=O)[C@H]2[C@H]2CN(C)C(=NCc3ccccc3)N21 | 74.5% (active)
c1ccc(-c2cn3c(n2)CCc2ccc4cccnc4c2-3)cc1 | 4.41% (inactive)

SMILES | activation
O=C(NCCCO)/C(=C\C=C\c1ccccc1)NC(=O)c1ccccc1Cl | -2.84% (inactive)
NS(=O)(=O)c1ccc(NC(=S)NNC(=O)c2cccs2)cc1 | 13.7% (inactive)
CCCn1c(=O)c2c(C(F)(F)F)cc(-c3cccs3)nc2n(CCC)c1=O | 11.8% (inactive)
CCNC(=O)NC(=O)C(C)OC(=O)C1CCN(S(=O)(=O)c2ccccc2F)CC1 (stereo unspecified) | 5.47% (inactive)
Oc1ccc(N2CCN(C(=S)NCc3ccccc3)CC2)cc1 | -1.54% (inactive)
COc1ccc(C)cc1N(C)C(=O)c1coc(=O)c2ccccc12 | 4.28% (inactive)
CN(C)c1ccc(/C=C2\NC(=S)N(Cc3ccccc3)C2=O)cc1 | 56.4% (active)
Cc1nc(SCC(=O)Nc2cc(C)on2)c2c3c(sc2n1)CCCC3 | 63.5% (active)
CC(C)c1nc(SCC(=O)Nc2cccc(C(=O)O)c2)c2c3c(sc2n1)CCCC3 | 3.75% (inactive)
CCOCCOC(=O)C1=C(C)N(C)C(=O)NC1c1ccccc1F (stereo unspecified) | 7.27% (inactive)
O=C(NCCSc1ncc(-c2ccccc2)[nH]1)c1ccco1 | 3.87% (inactive)
O=C(COc1ccc(S(=O)(=O)N2CCCCC2)cc1)NCc1ccccn1 | 9.35% (inactive)
CC(C)CCNC(=O)c1ccc2c(Cl)c3c(nc2c1)CCC3 | 0.61% (inactive)
Cc1scc(C(=O)NNC(=S)NCc2ccccc2)c1C | 51.1% (active)
CCOc1ccc(S(=O)(=O)Nc2cccc(C(=O)NCC3(N4CCCCC4)CCCCC3)c2)cc1 | -1.19% (inactive)
CCOC(=O)N1CCN(C(=O)CN(C2CCCCC2)S(C)(=O)=O)CC1 | -5% (inactive)
COc1ccc(N=Cc2c(O)n(C)c(=O)[nH]c2=O)cc1 | -3.16% (inactive)
C[C@@H](Nc1nc(-c2ccccc2)nc2c1oc1ccccc12)C(=O)O | 0.442% (inactive)
Cc1cc(C)cc(Oc2c(C(F)(F)F)oc3cc(OCC(=O)O)ccc3c2=O)c1 | 2.37% (inactive)
